Source: the supplement of paper PMC10515830
Where a name gives a salt, the structure may show the parent alone.

Legend:
Conditions in all cases: 10 µM; exposure time 6 h
[1] = system: Danio rerio larvae (5 dpf); experiment: difference in excitability vs DMSO (percentage points); higher = more excitable than DMSO
Summary of the method: (§1)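 In 96-well plates, 48 wild-type zebrafish larvae aged 5 dpf per compound received 100 µL egg water with library compound at 10 µM final for 6 h. Three hours into this, a 3-h programme of moving lines and 100 ms, 400Hz tones ran at 28.5 ℃ while plates were photographed every 6 s. Z-LaP Tracker scored the behaviours, and each is given as the compound mean minus the vehicle control mean in percentage points.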

[2] = system: Danio rerio larvae (5 dpf); experiment: difference in startle response vs DMSO (percentage points); higher = stronger startle than DMSO
Summary of the method: as §1

[3] = system: Danio rerio larvae (5 dpf); experiment: difference in activity during first hour vs DMSO (percentage points); higher = more activity than DMSO
Summary of the method: as §1

[4] = system: Danio rerio larvae (5 dpf); experiment: difference in habituation to acoustic stimuli vs DMSO (percentage points); higher = more habituation than DMSO
Summary of the method: as §1

[5] = system: Danio rerio larvae (5 dpf); experiment: difference in combined optomotor response to red, green and blue moving lines vs DMSO (percentage points); higher = stronger optomotor response than DMSO
Summary of the method: as §1

Row | Structure (SMILES) | difference in excitability [1] | difference in startle response [2] | difference in activity during first hour [3] | difference in habituation to acoustic stimuli [4] | difference [5]
1 | CCS(=O)(=O)CCn1c([N+](=O)[O-])cnc1C [Tinidazole] | 0.787 | 3.72 | 7.24 | 0.838 | 7.16
2 | CCCCN1CCCCC1C(=O)Nc1c(C)cccc1C (stereo not given) [Bupivacaine] | 0.996 | -2.63 | 13.4 | 2.63 | 6.71
3 | O=C1C(O)=C([C@H]2CC[C@H](c3ccc(Cl)cc3)CC2)C(=O)c2ccccc21 [Atovaquone] | -0.794 | -0.517 | -0.977 | -6.16 | -7.53
4 | CCS(=O)(=O)N1CC(CC#N)(n2cc(-c3ncnc4[nH]ccc34)cn2)C1 [Baricitinib] | 7.57 | -3.92 | 10.9 | -5.36 | 5.99
5 | Cn1ccnc1S [Methimazole] | -1.48 | 3.48 | -0.609 | 0.155 | 3.45
6 | CNCCC=C1c2ccccc2CCc2ccccc21 [Nortriptyline (hydrochloride)] | 3.17 | 4.3 | -17.9 | -3.34 | -2.39
7 | O=C1CCc2cc(OCCCCc3nnnn3C3CCCCC3)ccc2N1 [Cilostazol] | 12.6 | 2.9 | 11.7 | -4.79 | 0.57
8 | C[C@](N)(Cc1ccc(O)c(O)c1)C(=O)O [L-(-)-α-Methyldopa] | 2.76 | -2.74 | 3.45 | -1.83 | 6
9 | Nc1ncnc2c1ncn2[C@@H]1O[C@H](CO)[C@@H](O)[C@H]1O [Adenosine] | 1.75 | 6.58 | 10 | -5.11 | 5.99
10 | CC1COc2c(N3CCN(C)CC3)c(F)cc3c(=O)c(C(=O)O)cn1c23 (stereo not given) [Ofloxacin] | 5.76 | 3.75 | 9.1 | -0.318 | 1.41
11 | CC(=O)NO [Acetohydroxamic Acid] | 12 | 9 | -12.9 | 3.36 | -4.35
12 | CCOc1ccc(Cc2cc([C@@H]3O[C@H](CO)[C@@H](O)[C@H](O)[C@H]3O)ccc2Cl)cc1 [Dapagliflozin] | -2.18 | 0.361 | -2.82 | -5.36 | 5.64
13 | CC(=O)O[C@H]1C(=O)[C@@]2(C)[C@H]([C@H](OC(=O)c3ccccc3)[C@]3(O)C[C@H](OC(=O)[C@H](O)[C@@H](NC(=O)c4ccccc4)c4ccccc4)C(C)=C1C3(C)C)[C@]1(OC(C)=O)CO[C@@H]1C[C@@H]2O [Paclitaxel] | -11.7 | -1.74 | -4.46 | 3.51 | -2.9
14 | CC1=C(/C=C/C(C)=C\C=C\C(C)=C\C(=O)O)C(C)(C)CCC1 [9-cis-Retinoic Acid] | 5.5 | -1.66 | 5.1 | 10.2 | 2.9
15 | CN(C)CCC[C@@]1(c2ccc(F)cc2)OCc2cc(C#N)ccc21 [Escitalopram] | 12.5 | -1.37 | -18.9 | 1.61 | 1.8
16 | CCCCC[C@H](O)/C=C/[C@H]1[C@H](O)CC(=O)[C@@H]1CCCCCCC(=O)O [Prostaglandin E1] | 15.5 | -3.01 | -8.7 | -1.03 | 0.226
17 | CC(C)N1CCN(c2ccc(OCC3COC(Cn4cncn4)(c4ccc(Cl)cc4Cl)O3)cc2)CC1 (stereo not given) [Terconazole] | 18 | -1.46 | 2.36 | -6.11 | 0.243
18 | C[C@@H](O[C@H]1OCCN(Cc2n[nH]c(=O)[nH]2)[C@H]1c1ccc(F)cc1)c1cc(C(F)(F)F)cc(C(F)(F)F)c1 [Aprepitant] | 9.22 | -5.06 | 6.23 | -3.45 | 4.82
19 | CCC(=O)OCC(=O)[C@@]1(OC(=O)CC)[C@H](C)C[C@H]2[C@H]3[C@H]([C@@H](O)C[C@@]21C)[C@@]1(C)C=CC(=O)C=C1C[C@H]3Cl [Alclometasone Dipropionate] | 3.59 | 5.9 | -1.03 | -0.676 | 5.42
20 | CC1=C(CC(=O)O)c2cc(F)ccc2/C1=C\c1ccc([S+](C)[O-])cc1 (stereo not given) [Sulindac] | 6.96 | 0.529 | 10.8 | 0.634 | -2.61
21 | Clc1ccc(COC(Cn2ccnc2)c2ccc(Cl)cc2Cl)cc1 (stereo not given) [Econazole (nitrate)] | 7.22 | -9.26 | -22.1 | -11.9 | -16.9
22 | COc1cccc2c1C(=O)c1c(O)c3c(c(O)c1C2=O)C[C@@](O)(C(C)=O)C[C@@H]3O[C@H]1C[C@H](N)[C@H](O)[C@H](C)O1 [Daunorubicin (hydrochloride)] | 19.8 | 4.36 | -3.27 | 5.5 | -1.09
23 | COc1c(N2CCNC(C)C2)c(F)cc2c(=O)c(C(=O)O)cn(C3CC3)c12 (stereo not given) [Gatifloxacin] | 15 | -3.53 | -1.17 | 2.86 | 2.83
24 | CCCNC(C)C(=O)Nc1c(C)csc1C(=O)OC (stereo not given) [Articaine (hydrochloride)] | 2.22 | -2.43 | 5.22 | 0.219 | -0.0299
25 | Cc1cn([C@H]2C[C@H](N=[N+]=[N-])[C@@H](CO)O2)c(=O)[nH]c1=O [Zidovudine] | 4.38 | -2.12 | 0.0973 | 1.67 | 6.8

Row | Structure (SMILES) | difference in excitability [1] | difference in startle response [2] | difference in activity during first hour [3] | difference in habituation to acoustic stimuli [4] | difference [5]
26 | CC1=C(/C=C/C(C)=C/C=C/C(C)=C/C(=O)O)C(C)(C)CCC1 [all-trans Retinoic Acid] | 7.11 | -8.47 | -4.15 | -13.5 | 6.48
27 | CC(=O)c1ccc(S(=O)(=O)NC(=O)NC2CCCCC2)cc1 [Acetohexamide] | -0.755 | 2.86 | -0.443 | -3.12 | 2.21
28 | CNCC[C@@H](Oc1ccccc1C)c1ccccc1 [Atomoxetine (hydrochloride)] | 21.7 | -9.34 | -21.4 | -3.36 | -0.351
29 | CC(=O)Oc1ccccc1C(=O)Nc1ncc([N+](=O)[O-])s1 [Nitazoxanide] | 12.9 | -13.9 | -14.8 | -12.4 | -17.8
30 | Cn1c(=O)c2[nH]cnc2n(C)c1=O [Oxtriphylline] | -4.32 | 6.97 | -0.101 | 1.02 | -3.12
31 | NCCS [Cysteamine (hydrochloride)] | 4.79 | 3.78 | 3.89 | 0.254 | 14.5
32 | COC[C@H]1C[C@@H](c2nc(-c3ccc4c(c3)COc3cc5c(ccc6nc([C@@H]7CC[C@H](C)N7C(=O)[C@@H](NC(=O)OC)C(C)C)[nH]c65)cc3-4)c[nH]2)N(C(=O)[C@H](NC(=O)OC)c2ccccc2)C1 [Velpatasvir] | 10.1 | 2.08 | 2 | -1.59 | 0.589
33 | CCCN1CCCC[C@H]1C(=O)Nc1c(C)cccc1C [(-)-Ropivacaine (hydrochloride hydrate)] | -4.41 | -2.15 | 7.62 | -1.06 | 1.37
34 | CC=CC1=C(C(=O)O)N2C(=O)[C@@H](NC(=O)[C@H](N)c3ccc(O)cc3)[C@H]2SC1 [Cefprozil] | 11.3 | -8.07 | 1.23 | 4.8 | -4.03
35 | CC(=O)NS(=O)(=O)c1ccc(N)cc1 [Sulfacetamide (sodium salt)] | 9.42 | 1.32 | -8.28 | 4.81 | 7.06
36 | CNC(=O)c1cc(Oc2ccc(NC(=O)Nc3ccc(Cl)c(C(F)(F)F)c3)cc2)ccn1 [Sorafenib] | 19.5 | -6.25 | -3.15 | -3.01 | -2.71
37 | CC12CC3CC(C)(C1)CC(N)(C3)C2 [Memantine (hydrochloride)] | 4.15 | -1.38 | 1.52 | 2.49 | 3.21
38 | O=C(O)C(=O)O.[NH-][C@@H]1CCCC[C@H]1[NH-].[Pt+2] [Oxaliplatin] | -8.81 | 2.6 | -6.68 | 11.3 | 1.69
39 | C=C1CC[C@H](O)C/C1=C/C=C1\CCC[C@]2(C)[C@@H]([C@H](C)CCCC(C)(C)O)CC[C@@H]12 [25-hydroxy Vitamin D3] | 4.23 | -8.24 | 8.17 | -5.95 | -5
40 | CCC[C@@H]1C[C@@H](C(=O)N[C@@H]([C@H]2O[C@H](SC)[C@H](O)[C@@H](O)[C@H]2O)[C@H](C)Cl)N(C)C1 [Clindamycin] | -2.97 | 2.68 | -14.7 | 4.82 | -4.05
41 | C=C1/C(=C\C=C2/CCC[C@]3(C)[C@@H]([C@H](C)/C=C/[C@H](C)C(C)C)CC[C@@H]23)C[C@@H](O)C[C@@H]1O [1-hydroxy Vitamin D2] | 1.72 | -1.97 | 2.97 | 0.874 | 6.19
42 | CCN[C@H]1CN(CCCOC)S(=O)(=O)c2sc(S(N)(=O)=O)cc21 [Brinzolamide] | 2.16 | -4.77 | -5.26 | -5.35 | 1.28
43 | CC(=O)NC[C@H]1CN(c2ccc(N3CCOCC3)c(F)c2)C(=O)O1 [Linezolid] | -5.19 | 5.59 | -0.74 | 3.24 | 0.137
44 | CN(N=O)C(=O)N[C@@H](C=O)[C@@H](O)[C@H](O)[C@H](O)CO [Streptozotocin] | -0.24 | -1.97 | -9.76 | -6.76 | -1.53
45 | OC(CCN1CCCCC1)(c1ccccc1)C1CC2C=CC1C2 (stereo not given) [Biperiden (hydrochloride)] | 9.71 | -7.39 | -0.127 | -10.7 | -2.85
46 | C[C@H](Nc1ncnc2nc[nH]c12)c1cc2cccc(Cl)c2c(=O)n1-c1ccccc1 | -1.93 | 2.84 | 12.8 | 2.7 | 8.44
47 | CC(=O)N(O)CCCCCNC(=O)CCC(=O)N(O)CCCCCNC(=O)CCC(=O)N(O)CCCCCN [Deferoxamine (mesylate)] | 4.87 | -4.66 | 10.3 | -2.2 | 2.91
48 | C[n+]1ccccc1/C=N/O [Pralidoxime (chloride)] | 1.97 | -3.28 | 6.01 | 2.57 | 1.74
49 | CCc1ccc(CCOc2ccc(CC3SC(=O)NC3=O)cc2)nc1 (stereo not given) [Pioglitazone (hydrochloride)] | 12.4 | -4.66 | -15.3 | 6.03 | 3.69
